The campaign covered roughly 220,000 compounds. About 770 (0.35%) were called active. The sample as a whole holds a higher share of actives than the screen did. Unmarked numbers belong to inactive results. Rule as the data show it: active = activation above about 11%; inactive = the rest. Where a SMILES comes first, the peptide text is derived from it. [ ]: non-standard residue; d: D form. ξ: configuration not given here. ξM = CSCCC(N)C(=O)O
Biological target: Sphingosine 1-phosphate receptor 4 (Homo sapiens) (UniProt O95977)
Sequence (O95977 whole entry, looked up): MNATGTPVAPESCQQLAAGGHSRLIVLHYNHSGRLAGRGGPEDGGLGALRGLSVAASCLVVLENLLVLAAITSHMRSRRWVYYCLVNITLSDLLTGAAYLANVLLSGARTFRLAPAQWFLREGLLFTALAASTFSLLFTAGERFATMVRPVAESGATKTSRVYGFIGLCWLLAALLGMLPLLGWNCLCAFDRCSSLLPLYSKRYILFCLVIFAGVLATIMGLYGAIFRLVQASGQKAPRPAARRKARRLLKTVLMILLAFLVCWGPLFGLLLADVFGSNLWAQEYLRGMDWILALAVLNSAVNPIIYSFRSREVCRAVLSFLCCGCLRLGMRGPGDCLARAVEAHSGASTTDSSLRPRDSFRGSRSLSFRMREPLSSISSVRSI
Assay: activators of human S1P4 receptor – cell-based, primary screen (AID 1509);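 also: 0% = DMSO vehicle and 100% = reference agonist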
Conditions: S1P4-expressing cell line, agonist reporter assay; at 4.98 µM; active compounds read high

| Compound | activation |
| --- | --- |
| CC(=O)Nc1ccc(Nc2c([N+](=O)[O-])cc(S(C)(=O)=O)cc2[N+](=O)[O-])cc1 | -0.76% |
| COc1ccc(CCNC(=O)C(Sc2ccccn2)c2ccccc2)cc1OC (configuration not stated) | -2.85% |
| CCOc1cc(N2CCOCC2)c(OCC)cc1NC(=O)C1=NN(c2cccc(C)c2)C(=O)CC1 | 0.94% |
| O=[N+]([O-])c1ccc2[nH]c3c(c2c1)CCCC3O (configuration not stated) | 0.79% |
| CCn1nnnc1SCC(=O)c1ccc(C)cc1C | -0.47% |
| Cn1nnnc1SCC(=O)NNC(=O)c1ccc(Br)cc1 | 0.67% |
| NNC(=O)c1ccc(COCC(F)(F)C(F)F)cc1 | -0.58% |
| CC1=CC=CC2=N/C(=N\S(=O)(=O)c3ccc(F)cc3F)c3ccccc3CN12 | 1.89% |
| CC(C)(C)c1ccc(/C=C2\Oc3c(ccc(O)c3CN3CCN(CCO)CC3)C2=O)cc1 | 0.44% |
| COc1ccc(CCn2c(NN=C3CCCC3)nc3c2c(=O)[nH]c(=O)n3C)cc1 | -1.13% |
| O=S(=O)(NCCc1ccncc1)c1ccccc1 | -2.17% |
| Cc1ccc2c(c1)c1ncn(Cc3ccc(F)cc3)c(=O)c1n2C | 0.67% |
| Cc1cc(C)c(C#N)c(SCC(=O)NN2CC(=O)N(c3ccccc3F)CC2=O)n1 | 55.1% (active) |
| N/C(=N\OC(=O)Cc1ccc([N+](=O)[O-])cc1)c1ccccn1 | 15.5% (active) |
| CCc1ccc(Nc2nnc(SCC(=O)c3ccc4c(c3)NC(=O)CO4)s2)cc1 | 1.5% |
| O=c1c2ccccc2nnn1CSc1nnnn1-c1ccccc1 | 0.58% |
| COC(=O)CNC(=O)C(CCSC)NC(C)=O (configuration not stated) (Ac-[ξM]-Gly-OMe) | 29.1% (active) |
| Cc1ccc(N2C(=O)C(Cc3ccccc3)NC2=S)cc1 (configuration not stated) | -4.7% |
| O=C(CSc1nnc(C2CC2)n1Cc1ccccc1)Nc1cccnc1Cl | 0.19% |
| COc1ccc(S(=O)(=O)NC(C)C)cc1C(=O)NC1CCCCC1 | 1.54% |
| CNS(=O)(=O)c1ccc(NC(=O)C2CC(=O)N(c3ccc(Cl)cc3)C2)cc1 (configuration not stated) | -4.58% |
| CCOC(=O)COc1nc(C)cc(C(F)(F)F)c1C#N | -0.16% |
| CCn1c(N)c(Br)c(=O)[nH]c1=O | 0.16% |

| Compound | activation |
| --- | --- |
| COc1ccc(CN2CN(C3CCCC3)CSC2=S)cc1 | -0.49% |
| COc1ccccc1CNC(=O)CNC(=O)c1cn(-c2ccccc2OC)c(=O)c2ccccc12 | 16.9% (active) |
| COc1ccc(-n2c(C)cc(C(=O)CN3C(=O)NC4(CCc5ccccc54)C3=O)c2C)cc1 (configuration not stated) | 16.1% (active) |
| CC(=O)Nc1ccc(NC(=O)CSc2ncnc3c2cnn3Cc2ccccc2)cc1 | -0.48% |
| O=C(CSc1nncn1-c1cccnc1)N1CCOCC1 | 44.7% (active) |
| COc1ccc(C(=O)NN2C(=O)C3C(c4ccccc4)C=CC(c4ccccc4)C3C2=O)cc1 (configuration not stated) | -0.98% |
| Cc1csc(NC(=O)CSc2ccc(-c3ccc(F)cc3)nn2)n1 | 0.5% |
| Cc1ccc(CSc2nnc(-c3cnccn3)n2C)cc1 | -0.85% |
| N/C(=N\OC(=O)c1ccc2c(c1)OCO2)c1ccc(Br)cc1 | -1.54% |
| CCOC(=O)/C(C#N)=C/c1ccc(OCC(=O)Nc2ccccc2)c(OC)c1 | -0.12% |
| CC(=O)c1c(N2CCN(c3ccc(F)cc3)CC2)nc(=S)n(-c2ccccc2)c1C | 0.51% |
| CCCc1nc(SCC(=O)Nc2ccccc2OC)c2c(=O)n(C)c(=O)n(C)c2n1 | -0.79% |
| CC1CCCC(NC(=O)c2cccc(N3CCCC3=O)c2)C1C (configuration not stated) | -1.52% |
| COc1ccccc1C(c1nnnn1C(C)(C)C)N1CCN(Cc2ccccc2)CC1 (configuration not stated) | -1.97% |
| Cc1ccc(S(=O)(=O)NC(=O)Nc2nc(-c3ccc(F)c(F)c3)cs2)cc1 | 1.19% |
| O=C(CCCn1c(SCC(=O)c2ccccc2)nc2ccccc2c1=O)NCC1CCCO1 (configuration not stated) | 0.54% |
| Cc1nn(-c2ccccc2)c(Cl)c1/C=C/C(=O)c1ccc(O)cc1 | 4.66% |
| Cc1noc(C)c1COC(=O)COc1ccc(-c2ccccc2)cc1 | 36% (active) |
| COC(=O)[C@H](CCSC)NC(=O)Nc1ccc(OC)cc1 | 0.47% |
| COc1ccccc1C1CC(=O)n2c(nc(-c3ccccc3)c2-c2ccccc2)S1 (configuration not stated) | -1.26% |
| N#Cc1ccccc1Sc1ccccc1C(=O)OCC(=O)NC1CCCCC1 | 2.4% |
| NC(=O)c1ccc(-c2csnn2)cc1 | -0.31% |
| CCN(CC)S(=O)(=O)c1cccc(-c2n[nH]c(=S)n2/N=C/c2ccc(C(=O)OC)cc2)c1 | 0.89% |

| Compound | activation |
| --- | --- |
| CSc1nc2nc3c(c(=O)n2[nH]1)CCC3 | -0.27% |
| Cc1ccccc1OCCC(=O)OCC(=O)NC(C)c1ccccc1 (configuration not stated) | -1.6% |
| CC1CCCN(CC(O)COc2ccc3c(c2)OCO3)C1 (configuration not stated) | 0.61% |
| Cc1cc(CNC(=O)c2cccc([N+](=O)[O-])c2)c2ccccc2n1 | 1.06% |
| N#C/C=C(/c1ccc(F)cc1)N1CCOCC1 | -1.05% |
| O=C(CN1CCN(S(=O)(=O)c2ccc(Cl)s2)CC1)NCc1ccc(Cl)cc1 | 0.73% |
| NC(=O)COC(=O)c1sc2cc(F)ccc2c1Cl | 0.19% |
| CC1CN(C(=O)c2ccccc2NS(=O)(=O)c2cccc([N+](=O)[O-])c2)CC(C)O1 (configuration not stated) | 1.5% |
| CC(=O)OC(C(=O)NC1CCCCC1)c1ccccc1 (configuration not stated) | 0.59% |
| CC(C)(C)C1CCC(C(=O)Nc2cccnc2)CC1 (configuration not stated) | -0.6% |
| O=C(CC1C(=O)NCCN1CC(c1ccccc1)c1ccccc1)NCCc1cn[nH]c1 (configuration not stated) | -1.81% |
| COc1cccc2c1CCC(NC(C)=O)C2=O (configuration not stated) | 1.12% |
| O=C(Cn1nnc2ccccc2c1=O)NCc1ccc(Cl)cc1 | -1.75% |
| O=C(CN1C(=O)NC(Cc2ccccc2)(Cc2ccccc2)C1=O)NCC1CCCCC1 | -1.64% |
| CSc1sc(C(=O)NNC(=O)c2ccc(Cl)cc2)c2c1C=CCC2 | 13.5% (active) |
| CCCCCc1nnc(NC(=O)c2ccc(=O)n(C)n2)s1 | 0.34% |
| CCC(=O)/C(=C(/O)c1ccccc1)c1nc2ccccc2[nH]1 | 12.3% (active) |
| CCOc1ccc(/C(O)=C2\C(=O)C(=O)N(c3ccc(OC)cc3)C2c2ccccc2[N+](=O)[O-])cc1 (configuration not stated) | 0.81% |
| CSCc1ccc(C(=O)Nc2cc(C)cc(C)c2)cc1 | 0.79% |
| CCCNC(=O)c1ccccc1NC(=O)CSCc1ccc(OC)cc1 | 1.75% |
| CCC(C)NC(=O)N[C@@H](CCSC)C(=O)O (some centres not stated) | 1.44% |
| O=C(NNC(=O)C1C2CCC(C2)C1C(=O)O)c1ccc(Cl)cc1 (configuration not stated) | 1.68% |
| COCCN(CCOC)S(=O)(=O)c1ccc(/C(O)=C(\C#N)c2nc3ccccc3[nH]2)cc1 | 0.35% |

| Compound | activation |
| --- | --- |
| CC(C)(C)C(=O)NCCCNc1ccc([N+](=O)[O-])cc1 | 0.65% |
| O=S(=O)(Nc1ccc(Cl)cn1)c1cnc(Cl)c(Br)c1 | 0.57% |
| CNC(=O)c1[nH]cnc1C(=O)N[C@@H](CC(C)C)C(=O)OC(C)(C)C | 2.22% |
| COc1ccc(C2=NN(c3ccccc3)C(c3cccs3)C2)cc1 (configuration not stated) | 1.42% |
| CC(C)C(c1nnnn1C(C)(C)C)N1CCN(Cc2cccnc2)CC1 (configuration not stated) | 12.3% (active) |
| CC(Oc1ccc(Br)cc1Br)C(=O)NC1CCCC1 (configuration not stated) | 14.4% (active) |
| COC(=O)c1cc(C(=O)N(Cc2ccccc2)c2ccccn2)cc([N+](=O)[O-])c1 | 1.87% |
| COc1ccc(/C=C2\N=C3CCCN3C2=O)cc1 | 0.59% |
| Cc1cc(C)cc(Oc2nc3c(C)cccn3c(=O)c2/C=C(\C#N)C(=O)NC2CCS(=O)(=O)C2)c1 (configuration not stated) | 2.53% |
| CC(=O)NC(=S)Nc1ccc(NC(=O)c2cccnc2)cc1 | -0.19% |
| O=C(Nc1ccc(Br)cc1)c1cccc(NC(=O)C2C3CC4OC(=O)C2C4C3)c1 (configuration not stated) | 1.27% |
| O=C(Nc1nnc(SCc2c(Cl)cccc2Cl)s1)c1cccc([N+](=O)[O-])c1 | 1.12% |
| COC(=O)[C@@H]1CC[C@H](C)[C@@H](c2ccc(C)cc2)N1C(=O)c1ccc(/C=N/O[C@H](C)c2cn([C@@H]3COC[C@H]3O)nn2)cc1 | 44.7% (active) |
| CCC(C)NC(=O)C1c2ccccc2Oc2ccccc21 (configuration not stated) | 15.7% (active) |
| CCOc1ncccc1C(=O)N(CC)CC(=O)Nc1ccc(NC(C)=O)cc1 | 0.47% |
| COCCn1c(SCc2nnc(-c3ccc(OC)c(OC)c3)o2)nc2sc3c(c2c1=O)CCC3 | 1.63% |
| CC(=O)Nc1ccc(S(=O)(=O)N2CCN(c3ccc([N+](=O)[O-])c(NCCN4CCOCC4)c3)CC2)cc1 | 0.49% |
| Cc1ccc(/C([O-])=C(/C(=S)NCc2ccco2)[n+]2ccccc2)cc1[N+](=O)[O-] | 0.47% |
| Cc1cc2c(cc1C)N(Cc1ccccc1)C1=NCCCN12 | -0.25% |
| O=C(Nc1ccc(NC(=O)c2ccco2)c(Cl)c1)c1cccc([N+](=O)[O-])c1 | 1.27% |
| COc1ccc(N2C(=O)C(Cc3ccccc3)NC2=S)cc1 (configuration not stated) | 18.3% (active) |
| CCCC(c1nnnn1C(C)(C)C)N1CCN(Cc2ccccc2)CC1 (configuration not stated) | 0.72% |
| O=C(O)/C=C/C(=O)NNc1ccc([N+](=O)[O-])cc1 | -0.64% |
